Laboratory results reported in PubChem BioAssay (NCI).
Compounds without any hit were thinned out: in the full panel of roughly 79,000, 15% have a hit. Values without a mark were called inactive. Activity calls are given as the source filed them. No stated cut-off is given here; in the data, active means growth inhibition above about 70%; inactive means the rest.

Test: NCI Yeast Anticancer Drug Screen. Data for the wt2 strain (AID 169);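 further: 0% = growth of vehicle-treated yeast cultures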
Details: S. cerevisiae wt2 strain growth inhibition; at 3.7 µM; stronger effect = higher value
In short: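 Compound exposure of yeast; growth compared with vehicle controls; inhibition reported.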

First: CCC/C(Cl)=N\OC(=O)Nc1cccc(C(F)(F)F)c1
Second: CC(=O)Nc1ccc2c(c1)C(=Nc1ccc(C(=O)O)cc1)c1ccccc1-2
The growth inhibition of the first is higher: 38% for the first, -2% for the second.

First: [O-][n+]1c2ccc(O)cc2nc2ccc(Cl)cc21
Second: O=C(O)C1OC1(c1cccc(Cl)c1)c1ccccc1Cl (stereo not drawn)
The growth inhibition of the first is higher: 11% for the first, -20% for the second.

Compared with Clc1ccccc1C1OC1c1ccccc1Cl (stereo not drawn), O=C1c2ccccc2-c2n[nH]c3cccc1c23 is higher in growth inhibition: -71% for the first, -20% for the second.

First: c1ccc2c(c1)c1ncccc1c1nccnc21
Second: COc1ccc(OC)c2cc3ccccc3cc12
The growth inhibition of the first is higher: 14% for the first, -28% for the second.

Compared with COc1cc(C2c3cc4c(cc3OC(NNc3ccccc3)C2C)OCO4)cc(OC)c1OC (stereo not drawn), COc1ccccc1/C=C1\Sc2scc(-c3cccc([N+](=O)[O-])c3)[n+]2C1=O is higher in growth inhibition: -13% for the first, 59% for the second.

First: O=C1c2cc([N+](=O)[O-])ccc2-c2cccc(F)c21
Second: Nc1ccc2c(c1)C(=O)c1cccc(N)c1C2=O
The growth inhibition of the first is lower: 3% for the first, 11% for the second.

First: CCCCCCCCCCCC(=O)N(C)C
Second: CCCCCCCCCCNC(=O)OCC
The growth inhibition of the first is lower: -11% for the first, -3% for the second.

CCCCCCCCCCCC1=C(O)C(=O)C=C(O)C1=O and CCCCCCCCCCC1CCC(=O)O1 (stereo not drawn) are the same in growth inhibition: 8% for the first, 8% for the second.

Going from Cc1ccc(CSC(N)=Nc2ccccc2)cc1C to Cc1ccc(S/N=C\c2ccccc2O)cc1, the growth inhibition rises from -3% to 4%.

Compared with O=[N+]([O-])c1cc(CCl)ccc1CCl, O=[N+]([O-])c1cccc2nccc(NCCCO)c12 is lower in growth inhibition: 15% for the first, -26% for the second.

Going from CC1=C(C)Cc2c(O)ccc(O)c2C1 to Cc1ccc(CCC2=CCCc3c2ccc2ccccc32)cc1, the growth inhibition rises from -6% to -5%.

Going from COc1ccc2c(c1)C(=O)c1ccccc1C2 to COc1ccccc1C(=O)OCC1CCCN2CCCCC12 (stereo not drawn), the growth inhibition falls from 3% to -5%.

Going from CCC(=O)OCCn1c2nc(=O)[nH]c(=O)c-2nc2cc(C)c(C)cc21 to Cc1ccc2[nH]c3c(C)c4cc[n+](C)cc4c(C)c3c2c1, the growth inhibition falls from -1% to -19%.

First: O=C(OCCN1CCCCCC1)C(c1ccsc1)C1CCCCC1 (stereo not drawn)
Second: S=C(N/N=C(/c1ccccc1)c1ccccn1)N1CCCCCC1
The growth inhibition of the first is higher: 17% for the first, 7% for the second.

Going from Oc1c(Br)cc(Br)cc1C1CCCCC1 to O=C(OCC=C1CCCC1)c1cc([N+](=O)[O-])cc([N+](=O)[O-])c1, the growth inhibition rises from -22% to -3%.

Compared with CC1(C)[C@@H]2CC[C@]1(C)[C@H](OC(=O)CSC#N)C2, N#CN1C2CCC1CC(=O)C2 is lower in growth inhibition: 5% for the first, -16% for the second.

Going from CNC(=O)OCc1c(COC(=O)NC)c(-c2ccc(-c3ccccc3)cc2)n(C)c1C to Cc1ccc(-n2cc(-c3ccc(Cl)cc3)c(C#N)c2N)cc1, the growth inhibition rises from -29% to -1%.

First: O=[N+]([O-])c1ccc2c(c1)C(N1CCN(CCO)CC1)Cc1ccc(F)cc1S2 (stereo not drawn)
Second: CCNc1nnc(CSc2nc(-c3ccccc3)c(-c3ccccc3)[nH]2)s1
The growth inhibition of the first is higher: -3% for the first, -9% for the second.

First: NC(=S)N/N=C\c1nccc2ccccc12
Second: Clc1cccc(C(Nc2nncs2)Nc2nncs2)c1Cl
The growth inhibition of the first is lower: -4% for the first, 8% for the second.

O=C(Nc1ccccc1)C(=O)C(C(=O)c1ccccc1)C(c1ccccc1)c1ccccc1 (stereo not drawn) showed a growth inhibition of 2%.

Same assay, conditions: S. cerevisiae wt2 strain growth inhibition; at 11.0 µM; stronger effect = higher value

Compared with CCC/C(Cl)=N\OC(=O)Nc1cccc(C(F)(F)F)c1, CC(=O)Nc1ccc2c(c1)C(=Nc1ccc(C(=O)O)cc1)c1ccccc1-2 is lower in growth inhibition: 61% for the first, -2% for the second.

Compared with [O-][n+]1c2ccc(O)cc2nc2ccc(Cl)cc21, O=C(O)C1OC1(c1cccc(Cl)c1)c1ccccc1Cl (stereo not drawn) is lower in growth inhibition: 26% for the first, -18% for the second.

Compared with Clc1ccccc1C1OC1c1ccccc1Cl (stereo not drawn), O=C1c2ccccc2-c2n[nH]c3cccc1c23 is higher in growth inhibition: -69% for the first, 2% for the second.

First: c1ccc2c(c1)c1ncccc1c1nccnc21
Second: COc1ccc(OC)c2cc3ccccc3cc12
The growth inhibition of the first is higher: 16% for the first, -16% for the second.

Going from COc1cc(C2c3cc4c(cc3OC(NNc3ccccc3)C2C)OCO4)cc(OC)c1OC (stereo not drawn) to CNC(=O)OCc1c(COC(=O)NC)c(-c2ccc(-c3ccccc3)cc2)n(C)c1C, the growth inhibition falls from 41% to -15%.

Compared with O=C1c2cc([N+](=O)[O-])ccc2-c2cccc(F)c21, Nc1ccc2c(c1)C(=O)c1cccc(N)c1C2=O is higher in growth inhibition: 4% for the first, 19% for the second.

Going from CCCCCCCCCCCC(=O)N(C)C to CCCCCCCCCCNC(=O)OCC, the growth inhibition rises from -11% to 1%.

Going from Cc1ccc(CSC(N)=Nc2ccccc2)cc1C to Cc1ccc(S/N=C\c2ccccc2O)cc1, the growth inhibition rises from -13% to 5%.

First: CCCCCCCCCCC1CCC(=O)O1 (stereo not drawn)
Second: N#CN1C2CCC1CC(=O)C2
The growth inhibition of the first is higher: 0% for the first, -19% for the second.

First: O=[N+]([O-])c1cc(CCl)ccc1CCl
Second: O=[N+]([O-])c1cccc2nccc(NCCCO)c12
The growth inhibition of the first is higher: 54% for the first, -19% for the second.

Compared with CC1=C(C)Cc2c(O)ccc(O)c2C1, Cc1ccc(CCC2=CCCc3c2ccc2ccccc32)cc1 is lower in growth inhibition: -4% for the first, -5% for the second.

Compared with COc1ccc2c(c1)C(=O)c1ccccc1C2, Cc1ccc(-n2cc(-c3ccc(Cl)cc3)c(C#N)c2N)cc1 is lower in growth inhibition: 6% for the first, 1% for the second.

Compared with CCC(=O)OCCn1c2nc(=O)[nH]c(=O)c-2nc2cc(C)c(C)cc21, Cc1ccc2[nH]c3c(C)c4cc[n+](C)cc4c(C)c3c2c1 is lower in growth inhibition: 20% for the first, -15% for the second.

Going from O=C(OCCN1CCCCCC1)C(c1ccsc1)C1CCCCC1 (stereo not drawn) to S=C(N/N=C(/c1ccccc1)c1ccccn1)N1CCCCCC1, the growth inhibition falls from 22% to 12%.

Going from Oc1c(Br)cc(Br)cc1C1CCCCC1 to O=C(OCC=C1CCCC1)c1cc([N+](=O)[O-])cc([N+](=O)[O-])c1, the growth inhibition rises from -15% to 16%.

Compared with CC1(C)[C@@H]2CC[C@]1(C)[C@H](OC(=O)CSC#N)C2, O=[N+]([O-])c1ccc2c(c1)C(N1CCN(CCO)CC1)Cc1ccc(F)cc1S2 (stereo not drawn) is lower in growth inhibition: 25% for the first, -3% for the second.

Going from NC(=S)N/N=C\c1nccc2ccccc12 to CCNc1nnc(CSc2nc(-c3ccccc3)c(-c3ccccc3)[nH]2)s1, the growth inhibition falls from 14% to -37%.

Going from Clc1cccc(C(Nc2nncs2)Nc2nncs2)c1Cl to O=C(Nc1ccccc1)C(=O)C(C(=O)c1ccccc1)C(c1ccccc1)c1ccccc1 (stereo not drawn), the growth inhibition rises from 1% to 2%.

With CCCCCCCCCCCC1=C(O)C(=O)C=C(O)C1=O the growth inhibition was 79% (active).
In the case of COc1ccccc1/C=C1\Sc2scc(-c3cccc([N+](=O)[O-])c3)[n+]2C1=O, the growth inhibition is reported as 98% (active).
With COc1ccccc1C(=O)OCC1CCCN2CCCCC12 (stereo not drawn) the growth inhibition was 94% (active).
